Only some compounds are listed: those with a hit (about 1.3% of all), similar ones and a draw of the others.
AmpC inh no detg – qHTS Inhibitors of AmpC Beta-Lactamase (assay without detergent); P00811; AmpC nitrocefin hydrolysis, absorbance 480 nm, 0.0001% Triton; Potency, µM (titrated, usually from 57.1 µM), most hits filed as inhibitors; 0.52% of 330,000 active; note: nearly all actives have a fitted effect of over 20% in size
Target sequence (P00811 whole entry, looked up): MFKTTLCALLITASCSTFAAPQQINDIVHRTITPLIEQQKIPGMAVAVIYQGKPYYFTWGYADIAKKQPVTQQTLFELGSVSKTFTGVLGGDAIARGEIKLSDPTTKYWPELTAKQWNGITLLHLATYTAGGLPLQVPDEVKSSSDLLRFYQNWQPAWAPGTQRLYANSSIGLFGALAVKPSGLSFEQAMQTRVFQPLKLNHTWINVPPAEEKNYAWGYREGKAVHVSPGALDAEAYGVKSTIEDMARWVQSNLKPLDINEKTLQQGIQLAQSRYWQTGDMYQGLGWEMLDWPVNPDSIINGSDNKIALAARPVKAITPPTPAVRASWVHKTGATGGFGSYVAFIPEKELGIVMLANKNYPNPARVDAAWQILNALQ
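20 mM phosphate pH 7.0 + 0.01% (detergent screen) or 0.0001% Triton X-100; 5.3 nM AmpC reagent; cpd preinc 15 min RT; nitrocefin (800 uM stock) to start; A480 q20 s × 4 min; Activity was normalised to no-enzyme and no-compound control wells.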
LmPK inhibitor – qHTS Assay for Inhibitors of Leishmania Mexicana Pyruvate Kinase (LmPK) | Potency, µM (top dose mostly 57.5 µM), actives largely listed as inhibitors | purified LmPK, Kinase-Glo ATP luminescence, 1 h | Q27686 | 0.37% of 290,000 active
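ATP generated from ADP (0.1 mM) and PEP (0.5 mM) by 0.1 nM LmPK over 1 h at room temperature (pH 7.2 imidazole buffer) was detected by coupled luciferase luminescence. Values were normalized to uninhibited and no-enzyme wells.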
AmpC detergent – qHTS Inhibitors of AmpC Beta-Lactamase (assay with detergent); P00811; AmpC hydrolysis of nitrocefin, absorbance 480 nm, 0.01% Triton; Potency, µM (doses to about 114 µM), usual class: inhibitors; 0.041% of 370,000 active; AID 485294, 2010; note: nearly all actives have a fitted effect of over 25% in size
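20 mM phosphate pH 7.0 + 0.01% (detergent screen) or 0.0001% Triton X-100; 5.3 nM AmpC reagent; cpd preinc 15 min RT; nitrocefin (800 uM stock) to start; A480 q20 s × 4 min; Activity was normalised to no-enzyme and no-compound control wells.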
AMA1 RON2 block – qHTS for Inhibitors of AMA1-RON; Towards Development of Antimalarial Drug Lead: Primary Screen; Plasmodium falciparum AMA1 (3D7) - RON2 peptide interaction; AlphaScreen AMA1-biotinylated RON2 peptide binding; Potency, µM (series often up to 58.2 µM), most hits filed as inhibitors; 0.2% of 360,000 active; AID 720542, 2013; note: nearly all actives have a fitted effect of over 45% in size
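AMA1 (3D7) with his tag at 25 nM final met compounds first, then biotinylated RON2 peptide at 25 nM; detection used donor plus acceptor beads, 10 µg/mL apiece, read by AlphaScreen after 30 min at room temperature.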
Giardia FBPA inh-1 – qHTS Assay for Inhibitors of Fructose-1,6-bisphosphate Aldolase from Giardia Lamblia; 0.71% of 290,000 active; Potency, µM (series often up to 59.6 µM), usual class: inhibitors; AID 2451, 2010; A8B2U2; purified Giardia FBPA; note: nearly all actives have a fitted effect of over 55% in size
Target sequence (A8B2U2 whole entry, looked up): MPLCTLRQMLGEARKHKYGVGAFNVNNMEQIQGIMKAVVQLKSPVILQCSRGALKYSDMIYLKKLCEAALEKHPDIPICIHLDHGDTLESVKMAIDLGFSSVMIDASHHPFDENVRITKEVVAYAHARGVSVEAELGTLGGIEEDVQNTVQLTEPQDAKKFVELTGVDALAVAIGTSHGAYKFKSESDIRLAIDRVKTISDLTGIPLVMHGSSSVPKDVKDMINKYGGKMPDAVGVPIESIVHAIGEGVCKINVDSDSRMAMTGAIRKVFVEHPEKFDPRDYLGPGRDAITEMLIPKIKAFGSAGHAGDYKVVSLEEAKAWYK
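Giardia FBPA (40 nM reagent) was preincubated 10 min at RT with compound (up to 57.5 uM final), then substrate plus GAPDH/TPI/NAD/arsenate coupling system with diaphorase/resazurin was added; resorufin fluorescence (525/598 nm) was read after 20 min.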
Giardia growth – qHTS Assay for Inhibitors of Fructose-1,6-bisphosphate Aldolase from Giardia Lamblia: Giardia lamblia growth inhibition | Giardia lamblia trophozoite growth inhibition | Potency, µM (highest dose often 57.5 µM), most hits filed as inhibitors | shares compounds with Giardia FBPA inh-1 | 5% of 1,500 active;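 note: trophozoites exposed to compound for 48 h at 37 °C; nearly all actives have a fitted effect of over 70% in size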
Mammalian tox – qHTS Assay for Inhibitors of Fructose-1,6-bisphosphate Aldolase from Giardia Lamblia: Mammalian cellular toxicity; mammalian cell viability counter-screen, qHTS; AID 2786, 2010; Potency, µM (doses to about 57.5 µM), most hits filed as inhibitors; shares compounds with Giardia FBPA inh-1; 4% of 1,500 active;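 note: Chinese hamster ovary cells used as mammalian cytotoxicity surrogate; viability measured as cellular ATP by luminescence; compound exposure lasted 48 h before reading; nearly all actives have a fitted effect of over 60% in size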
Giardia FBPA inh-2 – qHTS Assay for Inhibitors of Fructose-1,6-bisphosphate Aldolase from Giardia Lamblia: Primary screen confirmation; shares compounds with Giardia FBPA inh-1; purified Giardia aldolase enzyme activity, qHTS; Potency, µM (highest dose often 57.5 µM), actives largely listed as inhibitors; 5% of 1,500 active; note: nearly all actives have a fitted effect of over 45% in size
Rabbit aldolase – qHTS Assay for Inhibitors of Fructose-1,6-bisphosphate Aldolase from Giardia Lamblia: Rabbit FBPA Selectivity; shares compounds with Giardia FBPA inh-1; Rabbit muscle FBPA enzyme inhibition, selectivity counter-screen; Potency, µM (titrated, usually from 57.5 µM), usual class: inhibitors; 4% of 1,500 active; note: nearly all actives have a fitted effect of over 60% in size
GAPDH coupling – qHTS Assay for Inhibitors of Fructose-1,6-bisphosphate Aldolase from Giardia Lamblia: Coupling assay counterscreen confirmation | AID 2795, 2010 | GAPDH coupling enzyme counterscreen, biochemical, qHTS | Potency, µM (series often up to 57.5 µM), actives largely listed as inhibitors | 6% of 1,500 active | shares compounds with Giardia FBPA inh-1; note: nearly all actives have a fitted effect of over 55% in size
Each line names hits and unclear results; the compound was inactive in the other large screens (follow-up assays come after a bar, where shown); [ ] = remark or other dose. Calls come from the whole dose curve; as a rule, active = well fitted curve in the direction sought with a large enough effect; inconclusive = small, poorly fitted or top-dose-only effect, or another doubt; inactive = no such curve, though single readings can be large; an effect the other way counts as inactive or inconclusive.

O=C(Nc1ccc(C(O)c2ccccc2)cc1)[C@@H]1O[C@H](CO)[C@@H](O)[C@H]1O (some centres not stated)	none (no result: AmpC inh no detg, LmPK inhibitor, AmpC detergent, Giardia FBPA inh-1)
CCN(c1ccccc1)S(=O)(=O)c1ccc(C(=O)Nc2nnc(C3CC3)o2)cc1	Giardia FBPA inh-1 8.89µM | Giardia growth 44.7µM | Mammalian tox inactive | Giardia FBPA inh-2 inactive | Rabbit aldolase inactive | GAPDH coupling inactive
CC(C)CCN(C(=O)c1cn2ccccc2n1)c1c(N)n(Cc2ccccc2)c(=O)[nH]c1=O	none (no result: LmPK inhibitor, Giardia FBPA inh-1)
Cc1ccc(NC(=S)c2ccncc2)c(C)c1	Giardia FBPA inh-1 15.8µM | Giardia growth inactive | Mammalian tox inactive | Giardia FBPA inh-2 inactive | Rabbit aldolase inactive | GAPDH coupling inactive
CCOc1ccc(CNC(=O)Cn2nc(C)c3nn(-c4ccc(Cl)cc4)c(C)c3c2=O)cc1OC	none (no result: AmpC inh no detg, LmPK inhibitor, AMA1 RON2 block, Giardia FBPA inh-1)
Cc1oc2c(O)c(O)ccc2c(=O)c1-c1ccccc1	Giardia FBPA inh-1 11µM | Giardia growth inactive | Mammalian tox inactive | Giardia FBPA inh-2 inactive | Rabbit aldolase inconclusive | GAPDH coupling inactive
O=C(NC(=S)Nn1cnnc1)c1ccc(F)cc1Cl	Giardia FBPA inh-1 14µM | Giardia growth inactive | Mammalian tox inactive | Giardia FBPA inh-2 inactive | Rabbit aldolase inactive | GAPDH coupling inactive
O=C(Nc1cccc(-c2ccc(N3CCOCC3)nn2)c1)c1cccc(Cl)c1	none (no result: AmpC inh no detg, LmPK inhibitor, AmpC detergent, Giardia FBPA inh-1)
CCCCn1c(=O)c(C=Nc2ccc(Cl)cc2)c(O)n(Cc2ccco2)c1=O	none
COc1cccc(C2CC(c3cccc(OC)c3)n3nc(N)nc3N2)c1 (configuration not stated)	AmpC inh no detg inconclusive, AmpC detergent inconclusive
O=C(C[n+]1ccccc1)Nc1c(Cl)cc(Cl)cc1Cl	Giardia FBPA inh-1 12.6µM | Giardia growth inactive | Mammalian tox inactive | Giardia FBPA inh-2 inactive | Rabbit aldolase inactive | GAPDH coupling inactive
Cc1nccn1CC(=O)N/N=C/c1cc(Br)cs1	none
O=c1ccc2cc3c([nH]c4ccc(Br)cc43)oc-2c1O	Giardia FBPA inh-1 14µM (no result: AMA1 RON2 block) | Giardia growth inactive[10.4 µM] | Mammalian tox inactive | Giardia FBPA inh-2 10µM | Rabbit aldolase 8.9µM | GAPDH coupling 10µM
CCOC(=O)C(Nc1ccc2ccccc2c1)C(=O)OCC	AMA1 RON2 block inconclusive, Giardia FBPA inh-1 3.54µM | Giardia growth inactive | Mammalian tox inactive | Giardia FBPA inh-2 inconclusive | Rabbit aldolase inconclusive | GAPDH coupling 39.8µM
O=C(Nc1nnc(-c2ccco2)o1)c1ccc(N2C(=O)CCC2=O)cc1	Giardia FBPA inh-1 18µM | Giardia growth inactive | Mammalian tox inactive | Giardia FBPA inh-2 inactive | Rabbit aldolase inactive | GAPDH coupling inactive
O=C(Nc1ncn[nH]1)c1ccccc1O	Giardia FBPA inh-1 20µM | Giardia growth inconclusive | Mammalian tox inactive | Giardia FBPA inh-2 inactive | Rabbit aldolase inactive | GAPDH coupling inactive
CCN(CC)c1ccc(N=Cc2c(C)[nH]c3ccccc23)cc1	Giardia FBPA inh-1 inconclusive | Giardia growth inactive | Mammalian tox inactive | Giardia FBPA inh-2 inconclusive | Rabbit aldolase inconclusive | GAPDH coupling inconclusive
COC(=O)c1ccccc1OCCCCN1CC(C)OC(C)C1 (configuration not stated)	Giardia FBPA inh-1 inconclusive
Cc1ccc([N+](=O)[O-])cc1NC(=S)NC(=O)c1c(Cl)cnn1C	Giardia FBPA inh-1 7.94µM | Giardia growth inactive | Mammalian tox inactive | Giardia FBPA inh-2 inactive | Rabbit aldolase inactive | GAPDH coupling inactive
O=C(CN1CCN(Cc2ccc(F)cc2Cl)S1(=O)=O)Nc1ccc(F)cc1	none (no result: AmpC inh no detg, LmPK inhibitor, AMA1 RON2 block, Giardia FBPA inh-1)
COc1cccc(/C=N/NC(=O)c2cc3c(OC)ccc(OC)c3[nH]2)c1O	none
CCC1CCCCN1S(=O)(=O)c1ccc(C(=O)Nc2nnc(C3CC3)o2)cc1 (configuration not stated)	Giardia FBPA inh-1 25.1µM | Giardia growth inactive[10.4 µM] | Mammalian tox inactive | Giardia FBPA inh-2 inactive | Rabbit aldolase inactive | GAPDH coupling inactive
CC(CN1CCCC1)OC(=O)c1cccc(F)c1 (configuration not stated)	Giardia FBPA inh-1 18µM | Giardia growth inactive[10.4 µM] | Mammalian tox inactive | Giardia FBPA inh-2 inactive | Rabbit aldolase inactive | GAPDH coupling inactive
Nc1ccc2nc(CCCCc3nc4ccccc4[nH]3)[nH]c2c1	Giardia FBPA inh-1 13µM | Giardia growth inactive | Mammalian tox inactive | Giardia FBPA inh-2 inactive | Rabbit aldolase inactive | GAPDH coupling inactive
COc1cc(CN(C(=O)c2ccc(OC(C)C)cc2)c2ccccn2)cc(OC)c1OC	none (no result: AmpC inh no detg, LmPK inhibitor, AMA1 RON2 block, Giardia FBPA inh-1)
O=S1(=O)c2c(F)cccc2O[C@@H](COCc2ccccc2)CN1CCc1ccc(F)cc1	none (no result: AmpC inh no detg, LmPK inhibitor, AmpC detergent, Giardia FBPA inh-1)
CN1OC[C@@H]2CN(S(=O)(=O)c3ccccc3)[C@H](c3ccc(N4CCCCC4)cc3)C[C@@H]21	none (no result: AmpC inh no detg, LmPK inhibitor, AmpC detergent, Giardia FBPA inh-1)
COc1ccc(S(=O)(=O)NCCc2sc(-c3ccccc3)nc2C)cc1F	none (no result: AmpC inh no detg, LmPK inhibitor, AMA1 RON2 block, Giardia FBPA inh-1)
Cc1ccc(NC(=S)Nc2cccc3cnccc23)c(C)c1	Giardia FBPA inh-1 inconclusive
CC(C)CC(=O)N1CCC(N(CCc2ccccc2)Cc2ccccc2)CC1	Giardia FBPA inh-1 25.1µM | Giardia growth inactive | Mammalian tox inactive | Giardia FBPA inh-2 inactive | Rabbit aldolase inactive | GAPDH coupling inactive
CC(C)(C)c1ccc(OCCCn2ccnc2)cc1	AMA1 RON2 block inconclusive, Giardia FBPA inh-1 28µM | Giardia growth inactive | Mammalian tox inactive | Giardia FBPA inh-2 inactive | Rabbit aldolase inactive | GAPDH coupling inactive
